# The panel holds about 79,000 compounds, 15% with a hit somewhere; the sample as a whole holds those more often. Unmarked numbers belong to inactive results. Active and inactive are the calls of the source. No stated cut-off is given here; in the data, active means growth inhibition above about 70%; inactive means the rest.
# How the values were obtained:
# [1] = NCI Yeast Anticancer Drug Screen. Data for the rad50 strain (AID 155);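 further: 0% = growth of vehicle-only cultures of the same strain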; conditions: S. cerevisiae rad50 strain growth inhibition, hits give high values
# Summary of the method: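 Compounds were tested on a yeast strain with an engineered DNA damage repair alteration; the reported value is growth inhibition normalised to vehicle treatment.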
# [2] = NCI Yeast Anticancer Drug Screen. Data for the mec2-1 strain (AID 157); conditions: S. cerevisiae mec2-1 strain, hits give high values
# Summary of the method: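 Test agents were screened against the mec2-1 yeast strain, with defined DNA repair or cell cycle alteration. Growth was scored as inhibition against vehicle-only controls.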
# [3] = NCI Yeast Anticancer Drug Screen. Data for the sgs1 mgt1 strain (AID 161);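 further: 0% = growth of cultures given vehicle only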; conditions: S. cerevisiae sgs1 mgt1 strain, hits give high values
# Summary of the method: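 Mutant yeast exposed to compound; growth scored against vehicle-only wells.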
# [4] = NCI Yeast Anticancer Drug Screen. Data for the cln2 rad14 strain (AID 165);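 further: 0% = growth equal to vehicle treated cultures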; conditions: S. cerevisiae cln2 rad14 strain, hits give high values
# Summary of the method: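 Growth of compound-exposed yeast (cln2 rad14 genotype) measured and expressed as inhibition relative to vehicle.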
# [5] = NCI Yeast Anticancer Drug Screen. Data for the bub3 strain (AID 167); conditions: S. cerevisiae bub3 mutant strain, hits give high values
# Summary of the method: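 Growth of a checkpoint-deficient yeast mutant is measured after compound exposure. Values represent inhibition relative to vehicle.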
# [6] = NCI Yeast Anticancer Drug Screen. Data for the mlh1 rad18 strain (AID 175); conditions: S. cerevisiae mlh1 rad18 strain growth inhibition, hits give high values
# Summary of the method: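 In this whole-cell yeast screen, a strain with altered DNA damage repair is challenged with compound, and its growth is measured against matched vehicle-treated controls.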
# [7] = at 5.0 µM (retest, dose inferred, filed as 0.5)
# [8] = at 50.0 µM (retest, dose inferred, filed as 5.0)
SMILES,"growth inhibition [1, 7]","growth inhibition [1, 8]",growth inhibition ([1]; at 50.0 µM),"growth inhibition [2, 7]","growth inhibition [2, 8]",growth inhibition ([2]; at 50.0 µM),"growth inhibition [3, 7]","growth inhibition [3, 8]",growth inhibition ([3]; at 50.0 µM),"growth inhibition [4, 7]","growth inhibition [4, 8]",growth inhibition ([4]; at 50.0 µM),"growth inhibition [5, 7]","growth inhibition [5, 8]",growth inhibition ([5]; at 50.0 µM),"growth inhibition [6, 7]","growth inhibition [6, 8]",growth inhibition ([6]; at 50.0 µM)
CCOC(=O)c1cc2c(nc1NCc1ccc(OC)c(OC)c1)/C(=C/c1ccccc1)CCCC2,38%,94% (active),90.2% (active),17%,93% (active),88.8% (active),47%,94% (active),91.8% (active),28%,84% (active),80.2% (active),49%,94% (active),92.5% (active),58%,92% (active),90.2% (active)
CC1CC(c2ccccc2)(c2ccccc2)C(=O)C(C)N1C (stereo not given),-1%,22%,13.6%,-2%,-5%,29.9%,0%,-19%,14.2%,-1%,-2%,28%,-4%,10%,72% (active),-3%,7%,25.9%
C/C(=N/NC(=S)NCc1ccccc1)c1ncccn1,-6%,98% (active),98.8% (active),14%,98% (active),98.9% (active),2%,98% (active),99% (active),7%,98% (active),97.8% (active),-23%,98% (active),98.5% (active),3%,98% (active),98.9% (active)
C=C1C(=O)O[C@@H]2CC(CO)=C([C@@H](C)CCCO)[C@@H](OC(=O)/C(C)=C\C)[C@H]12,3%,10%,92.2% (active),5%,33%,94.3% (active),4%,25%,93.8% (active),1%,6%,92.2% (active),9%,65%,92.8% (active),-2%,29%,-33.3%
c1ccc(-c2c[nH]c(-c3ccccc3)c2-c2ccccc2)cc1,1%,90% (active),95.2% (active),-13%,93% (active),95.1% (active),-15%,94% (active),93.3% (active),-4%,80% (active),95% (active),7%,92% (active),83.4% (active),18%,94% (active),96.8% (active)
O=[N+]([O-])c1ccc(S(=O)(=O)C/C=C/CCl)c([N+](=O)[O-])c1,54%,99% (active),99.2% (active),34%,100% (active),99.6% (active),43%,99% (active),99.5% (active),20%,99% (active),99.5% (active),37%,99% (active),99.4% (active),71% (active),99% (active),99.5% (active)
CC(=O)CC(C)=NCCN=C(C)CC(C)=O.[Pd],-6%,61%,76% (active),-1%,78% (active),67.2%,0%,96% (active),94.3% (active),-5%,41%,53%,-1%,60%,76.2% (active),-9%,74% (active),83.7% (active)
O=C1/C(=C\c2ccccc2)CCC/C1=C\O,-139%,-89%,39.9%,-46%,-40%,46.5%,-50%,-44%,6.4%,-56%,-56%,33.9%,-64%,-68%,20%,-112%,-92%,58.2%
O=C(NCCCCCCNC(=O)n1cc(F)c(=O)[nH]c1=O)NC1C(O)OC(CO)C(O)C1O (stereo not given),63%,89% (active),93.9% (active),80% (active),96% (active),97.6% (active),83% (active),93% (active),93.1% (active),34%,84% (active),51%,22%,90% (active),80% (active),48%,90% (active),88.2% (active)
C=C(CN(C)C)C(=O)c1ccc(OC2OC(COC(C)=O)C(OC(C)=O)C(OC(C)=O)C2OC(C)=O)cc1 (stereo not given),-1%,2%,-5.65%,0%,5%,-18.4%,3%,-43%,-8.8%,7%,2%,10.4%,15%,4%,-3.75%,5%,2%,-18.9%

# Source: PubChem BioAssay (NCI)
